Assay results reported in PubChem BioAssay (NCI).
The panel holds about 79,000 compounds, 15% with a hit somewhere; the sample as a whole holds those more often. Active and inactive are the calls of the source. No stated cut-off is given here; in the data, active means growth inhibition above about 70%; inactive means the rest.

Experiments:
[1] = NCI Yeast Anticancer Drug Screen. Data for the rad52 strain (AID 147);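 further: 0% = growth of vehicle-treated control cultures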; settings: S. cerevisiae rad52 mutant growth inhibition, hits give high values
Outline: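 Screen used a yeast mutant impaired in DNA repair. After compound exposure, growth was measured. Values reflect inhibition compared with vehicle-treated cells.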

[2] = NCI Yeast Anticancer Drug Screen. Data for the wt1 strain (AID 149);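 further: 0% = growth of vehicle-treated wt1 cultures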; settings: S. cerevisiae wt1 strain (SPY 50644) growth inhibition, hits give high values
Outline: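 wt1 yeast, compound-treated; % growth inhibition vs vehicle control.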

[3] = NCI Yeast Anticancer Drug Screen. Data for the rad50EPP+ strain (AID 151);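 further: 0% = growth of vehicle-treated control cultures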; settings: S. cerevisiae rad50 mutant strain, hits give high values
Outline: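 Exposing the rad50EPP+ strain to each compound, growth was compared with vehicle-only cultures to give inhibition.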

[4] = NCI Yeast Anticancer Drug Screen. Data for the mgt1 strain (AID 153); settings: S. cerevisiae mgt1 mutant growth inhibition, hits give high values
Outline: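 Genetically defined yeast (mgt1) treated with compound; inhibition of growth expressed against vehicle-treated controls.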

[5] = NCI Yeast Anticancer Drug Screen. Data for the rad50 strain (AID 155);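 further: 0% = growth of vehicle-only cultures of the same strain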; settings: S. cerevisiae rad50 strain growth inhibition, hits give high values
Outline: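 Genetically altered yeast (DNA repair pathway); compound treatment; growth inhibition vs vehicle ctrl.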

[6] = NCI Yeast Anticancer Drug Screen. Data for the mec2-1 strain (AID 157); settings: S. cerevisiae mec2-1 strain, hits give high values
Outline: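 Readout is yeast growth inhibition, normalised to vehicle-treated controls, in the mec2-1 strain exposed to compound.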

[7] = NCI Yeast Anticancer Drug Screen. Data for the rad14 strain (AID 159);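 further: 0% = growth of vehicle-treated control cultures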; settings: S. cerevisiae rad14 strain growth inhibition, hits give high values
Outline: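 Test compounds were applied to a repair-deficient yeast strain. Its growth was then compared with that of cultures given vehicle alone, and inhibition was expressed relative to those controls.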

[8] = NCI Yeast Anticancer Drug Screen. Data for the sgs1 mgt1 strain (AID 161);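 further: 0% = growth of cultures given vehicle only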; settings: S. cerevisiae sgs1 mgt1 strain, hits give high values
Outline: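 This yeast growth screen uses a strain with defined DNA-repair lesions; compound-treated growth is compared with vehicle-treated growth.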

[9] = NCI Yeast Anticancer Drug Screen. Data for the cln2 rad14 strain (AID 165);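 further: 0% = growth equal to vehicle treated cultures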; settings: S. cerevisiae cln2 rad14 strain, hits give high values
Outline: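 Relative to vehicle controls, growth inhibition of compound-treated cln2 rad14 yeast was recorded.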

[10] = NCI Yeast Anticancer Drug Screen. Data for the bub3 strain (AID 167); settings: S. cerevisiae bub3 mutant strain, hits give high values
Outline: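 Yeast carrying a defined mutation is treated with each compound, and growth is compared with that of vehicle-exposed cells to give inhibition.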

[11] = NCI Yeast Anticancer Drug Screen. Data for the wt2 strain (AID 169);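 further: 0% = growth of vehicle-treated yeast cultures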; settings: S. cerevisiae wt2 strain growth inhibition, hits give high values
Outline: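 Values express reduction in yeast growth under compound treatment, referenced to vehicle-treated cells.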

[12] = NCI Yeast Anticancer Drug Screen. Data for the mlh1 strain (AID 171);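 further: 0% = growth of vehicle-treated control cultures of the same strain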; settings: S. cerevisiae mlh1 strain growth inhibition, hits give high values
Outline: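 Steps: expose the defined-mutant yeast strain to compound; expose a parallel culture to vehicle; measure growth; express compound effect as inhibition relative to the vehicle culture.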

[13] = NCI Yeast Anticancer Drug Screen. Data for the sgs1 strain (AID 173);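 further: 0% = growth of vehicle-only control cultures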; settings: S. cerevisiae sgs1 mutant, hits give high values
Outline: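 Treat defined-mutant yeast with compound; measure growth; calculate inhibition relative to vehicle-treated cells.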

[14] = NCI Yeast Anticancer Drug Screen. Data for the mlh1 rad18 strain (AID 175); settings: S. cerevisiae mlh1 rad18 strain growth inhibition, hits give high values
Outline: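 Test agents were incubated with a yeast strain of defined genotype (DNA damage repair defect). Inhibition of growth was derived by comparison with vehicle-exposed cultures.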

[15] = NCI Yeast Anticancer Drug Screen. Data for the rad18 strain (AID 177); settings: S. cerevisiae rad18 mutant growth inhibition, hits give high values
Outline: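 A genetically defined yeast mutant impaired in DNA damage repair was treated with test compounds, then its growth was measured against cultures receiving vehicle alone.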

[16] = NCI Yeast Anticancer Drug Screen. Data for the CLN2oe strain (AID 163);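 further: 0% = growth of vehicle-only control cultures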; settings: S. cerevisiae CLN2oe strain, hits give high values
Outline: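 Values reflect how much compound exposure reduced yeast growth, referenced to vehicle-exposed cells. Assay organism is a strain with a defined genetic change affecting cell-cycle control.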

[17] = at 5.0 µM (retest, dose inferred, filed as 0.5)
[18] = at 50.0 µM (retest, dose inferred, filed as 5.0)

Measured: growth inhibition

c1cc2c(cc1C1OC[C@H]3[C@@H](c4ccc5c(c4)OCO5)OC[C@@H]13)OCO2 (stereo partly specified)
inactive: [1]; at 1.2 µM -9% | [1]; at 3.7 µM -16% | [1]; at 11.0 µM -3% | [1]; at 33.0 µM -1% | [1]; at 100.0 µM -6% | [2]; at 1.2 µM -1% | [2]; at 3.7 µM -6% | [2]; at 11.0 µM 1% | [2]; at 33.0 µM -20% | [2]; at 100.0 µM -8% | [3]; at 1.2 µM -7% | [3]; at 3.7 µM -16% | [3]; at 11.0 µM 3% | [3]; at 33.0 µM 16% | [3]; at 100.0 µM 2% | [4]; at 1.2 µM -4% | [4]; at 3.7 µM -9% | [4]; at 11.0 µM -2% | [4]; at 33.0 µM -5% | [4]; at 100.0 µM -5% | [5]; at 1.2 µM -16% | [5]; at 3.7 µM -19% | [5]; [17] 2% | [5]; at 11.0 µM -16% | [5]; at 33.0 µM -22% | [5]; [18] 3% | [5]; at 50.0 µM 15.3% | [5]; at 100.0 µM 8% | [6]; at 1.2 µM -2% | [6]; at 3.7 µM -4% | [6]; [17] 2% | [6]; at 11.0 µM -4% | [6]; at 33.0 µM -5% | [6]; [18] 8% | [6]; at 50.0 µM -0.6% | [6]; at 100.0 µM -1% | [7]; at 1.2 µM 1% | [7]; at 3.7 µM 6% | [7]; at 11.0 µM 17% | [7]; at 33.0 µM 26% | [7]; at 100.0 µM 28% | [8]; [17] 7% | [8]; [18] 20% | [8]; at 50.0 µM 60% | [9]; [17] -2% | [9]; [18] -8% | [9]; at 50.0 µM 10.8% | [10]; at 1.2 µM 14% | [10]; at 3.7 µM 26% | [10]; at 11.0 µM 37% | [10]; at 33.0 µM 46% | [10]; at 100.0 µM 39% | [11]; at 1.2 µM -1% | [11]; at 3.7 µM 2% | [11]; at 11.0 µM 7% | [11]; at 33.0 µM 24% | [11]; at 100.0 µM 12% | [12]; at 1.2 µM -16% | [12]; at 3.7 µM -8% | [12]; at 11.0 µM -8% | [12]; at 33.0 µM -8% | [12]; at 100.0 µM -6% | [13]; at 1.2 µM -16% | [13]; at 3.7 µM -11% | [13]; at 11.0 µM 3% | [13]; at 33.0 µM 9% | [13]; at 100.0 µM 15% | [14]; [17] 7% | [14]; [18] 17% | [14]; at 50.0 µM 27.6% | [15]; at 1.2 µM -10% | [15]; at 3.7 µM -6% | [15]; at 11.0 µM -4% | [15]; at 33.0 µM -8% | [15]; at 100.0 µM -11%
active: [10]; [17] 70% | [10]; [18] 83% | [10]; at 50.0 µM 75.8%

C[N+]1(CCCl)CC[N+](C)(CCCl)CC1 (stereo unspecified)
inactive: [1]; at 1.2 µM 0% | [1]; at 3.7 µM 3% | [1]; at 11.0 µM 5% | [1]; at 33.0 µM 36% | [2]; at 1.2 µM 0% | [2]; at 3.7 µM -1% | [2]; at 11.0 µM 1% | [2]; at 33.0 µM 14% | [3]; at 1.2 µM 0% | [3]; at 3.7 µM 0% | [3]; at 11.0 µM 2% | [3]; at 33.0 µM 7% | [3]; at 100.0 µM 56% | [4]; at 1.2 µM -2% | [4]; at 3.7 µM 1% | [4]; at 11.0 µM 3% | [4]; at 33.0 µM 29% | [5]; at 1.2 µM 1% | [5]; at 3.7 µM 2% | [5]; [17] 18% | [5]; at 11.0 µM 4% | [5]; at 33.0 µM 48% | [6]; at 1.2 µM -3% | [6]; at 3.7 µM -3% | [6]; [17] 21% | [6]; at 11.0 µM 2% | [7]; at 1.2 µM 1% | [7]; at 3.7 µM 3% | [7]; at 11.0 µM 7% | [7]; at 33.0 µM 56% | [8]; [17] 29% | [16]; at 1.2 µM -3% | [16]; at 3.7 µM -2% | [16]; at 11.0 µM 3% | [16]; at 33.0 µM 32% | [9]; [17] 2% | [10]; at 1.2 µM 1% | [10]; at 3.7 µM 1% | [10]; at 11.0 µM -5% | [10]; at 33.0 µM 29% | [11]; at 1.2 µM 0% | [11]; at 3.7 µM 0% | [11]; at 11.0 µM 1% | [11]; at 33.0 µM 14% | [12]; at 1.2 µM 0% | [12]; at 3.7 µM -1% | [12]; at 11.0 µM 0% | [12]; at 33.0 µM 13% | [13]; at 1.2 µM 0% | [13]; at 3.7 µM -1% | [13]; at 11.0 µM 1% | [13]; at 33.0 µM 34% | [14]; [17] 13% | [15]; at 1.2 µM -2% | [15]; at 3.7 µM -1% | [15]; at 11.0 µM 5% | [15]; at 33.0 µM 61%
active: [1]; at 100.0 µM 95% | [2]; at 100.0 µM 95% | [4]; at 100.0 µM 97% | [5]; [18] 95% | [5]; at 50.0 µM 97.2% | [5]; at 100.0 µM 96% | [6]; at 33.0 µM 81% | [6]; [18] 99% | [6]; at 50.0 µM 96.7% | [6]; at 100.0 µM 98% | [7]; at 100.0 µM 96% | [8]; [18] 98% | [8]; at 50.0 µM 96.1% | [16]; at 100.0 µM 95% | [9]; [18] 96% | [9]; at 50.0 µM 94.3% | [10]; [17] 78% | [10]; [18] 98% | [10]; at 50.0 µM 97% | [10]; at 100.0 µM 97% | [11]; at 100.0 µM 94% | [12]; at 100.0 µM 94% | [13]; at 100.0 µM 96% | [14]; [18] 97% | [14]; at 50.0 µM 97.6% | [15]; at 100.0 µM 97%
